# Laboratory results taken from PubChem BioAssay (NCATS).
# Results filed as inconclusive are left out. Where a call stands in place of a potency, no number is given. The source made the active and inactive calls. Calls follow the shape of the full dose curve.
# Molecular target: Vitamin D3 receptor (Homo sapiens) (UniProt P11473)
# Test: qHTS assay for small molecule antagonists of vitamin D receptor signaling (AID 588541)
# Settings: HEK293T VDR-UAS-bla, beta-lactamase ratio, antagonist mode; series mostly up to 76.7 µM
# Excerpt: NIH Chemical Genomics Center [NCGC]
# U.S. Environmental Protection Agency [EPA]
# National Institutes of Environmental Health Sciences [NIEHS]
# National Toxicology Program [NTP]
# The Vitamin D receptor (VDR) is a member of nuclear hormone receptor superfamily and it plays a critical role in calcium homeostasis and bone metabolism. It plays a role in inducing cell differentiation, inhibiting cell growth and in thrombogenicity. So, VDR that mediates these effects represents a pharmacological target in prevention and treatment of hyperproliferative malignancies, such as cancer and psoriasis, cardiovascular, immunological, inflammatory and renal diseases etc.
# NCGC Assay Protocol Summary
# Using a beta-lactamase reporter-gene under control of Vitamin D receptor (VDR) response element, a cell-based assay [GeneBLAzer (VDR -UAS-bla assay developed by Invitrogen] was used to measure VDR ligands signaling. GeneBLAzer VDR -UAS-bla HEK293T cells were used with assay medium containing 2% charcoal-stripped FBS. The assay was performed in clear bottom black Greiner 1536-well plates. Library compounds were measured for their ability to inhibit the reporter gene activity. Compounds were screened in a titration series in 1536-well format. The fluorescence intensity (405 nm excitation, 460/530 nm emission) was measured using an EnVision plate reader. Data was normalized relative to 1-alpha,25-Dihydroxy vitaminD3 control (50 nM, 100%) and DMSO only wells (basal, 0%). Concentration-response titration points for each compound were fitted to the Hill equation yielding concentrations of half-maximal inhibition (IC50) and maximal response (efficacy) values.
# qHTS protocol for VDR beta-lactamase assay in antagonist mode
# [Step] [Parameter] [Value] [Description]
# 1. Reagent; 5 uL; 2000 cells/well
# 2. Incubation; 37 C for 5 hrs
# 4. Controls (DMSO); 23 nL,
# 5. Agonist (Stimulator); 1uL; 1-alpha,25-Dihydroxy vitaminD3 at 50 nM and 3 nM final concentrations
# 6. Incubation; 37 C for 16 hrs
# 7. Detection reagent; 1 uL of CCF4-dye
# 8. Incubation; RT for 2 hrs
# 9. Detection; Fluorescence; Envision plate reader
# Vitamin D3 receptor (Homo sapiens), sequence (P11473 whole entry, looked up): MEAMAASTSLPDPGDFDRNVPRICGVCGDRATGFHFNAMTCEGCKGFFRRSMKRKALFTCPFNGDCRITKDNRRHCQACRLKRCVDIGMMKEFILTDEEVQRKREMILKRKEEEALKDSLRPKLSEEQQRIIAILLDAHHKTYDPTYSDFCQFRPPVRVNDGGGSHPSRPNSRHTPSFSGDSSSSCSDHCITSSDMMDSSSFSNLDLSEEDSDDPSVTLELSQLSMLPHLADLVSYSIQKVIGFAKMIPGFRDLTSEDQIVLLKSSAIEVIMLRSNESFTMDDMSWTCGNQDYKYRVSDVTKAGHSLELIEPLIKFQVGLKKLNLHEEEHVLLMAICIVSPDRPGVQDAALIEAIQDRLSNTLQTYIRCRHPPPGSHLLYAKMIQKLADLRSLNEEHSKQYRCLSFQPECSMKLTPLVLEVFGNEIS
row,Compound,Potency
1,Clc1ccccc1Cl,inactive
2,C[C@]12CCC(=O)C[C@@H]1CC[C@@H]1[C@@H]2CC[C@]2(C)[C@@H](O)CC[C@@H]12,inactive
3,CCCSP(=O)(OCC)SCCC,inactive
4,ClCC1CO1 (centres undefined),inactive
5,[O]=[Cr](=[O])([OH])[O][Cr](=[O])(=[O])[OH],inactive
6,S=C=S,inactive
7,C[C@H]1CC[C@@H]2[C@@H](C)[C@H]3[C@H](C[C@H]4[C@@H]5CC=C6CC(O[C@@H]7O[C@H](CO)[C@H](O)[C@H](O[C@@H]8O[C@H](CO)[C@@H](O)[C@H](O)[C@H]8O)[C@H]7O[C@H]7O[C@@H](C)[C@H](O)[C@@H](O)[C@H]7O)CC[C@]6(C)[C@H]5CC[C@]34C)N2C1 (some centres undefined),inactive
8,O=[N+]([O-])c1ccc(F)c([N+](=O)[O-])c1,inactive
9,ClC(Cl)(Cl)Cl,inactive
10,N#CN,inactive
11,COC1=CC(=O)O[C@@H](/C=C/c2ccccc2)C1,inactive
12,C=CCN=C=S,inactive
13,O=C(O)C(Cl)(Cl)Cl,inactive
14,[O]=[Cd],inactive
15,CCCCCCCCOC(=O)c1ccccc1C(=O)OCCCCCCCC,inactive
16,O=C1CCO1,inactive
17,NNC(N)=O,inactive
18,CCOC(=O)c1ccccc1C(=O)OCC,inactive
19,CCCCCl,inactive
20,O=Cc1ccco1,inactive
21,CC(C)CCON=O,inactive
22,O=C(O)c1cc[c]([Hg][Cl])cc1,39.8 µM (active)
23,CCOP(=O)(OCC)O/C(=C/Cl)c1ccc(Cl)cc1Cl,inactive
24,O=C/C=C/c1ccccc1,inactive
